High-throughput results deposited in PubChem BioAssay by National Center for Advancing Translational Sciences (NCATS).
DT40 TDP1 CPT: DT40-hTDP1 cell growth loss with CPT; chicken DT40 Tdp1-/-;hTDP1 cells + 20 nM CPT, ATP luminescence, 48 h; Potency, µM (highest dose often 46.2 µM), without a hit: at the highest dose activity change, negative = growth inhibition, hits mostly inhibitors; hit rate 12% among 420,000; note: potency is the fitted concentration of half-maximal effect; nearly all actives have a fitted effect of over 55% in size
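Chicken DT40 Tdp1-/- cells stably complemented with human TDP1 were seeded at 400 cells/well in medium containing 20 nM camptothecin, exposed to pin-transferred compounds, and grown at 37 °C for at least 48 hr. Viability was read as ATP luminescence.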
DT40 TDP1 no CPT: qHTS for Inhibitors of human tyrosyl-DNA phosphodiesterase 1 (TDP1): qHTS in cells in absence of CPT; Potency, µM (titrated, usually from 46.2 µM), for the others: at the highest dose activity change, negative = growth inhibition, actives largely listed as inhibitors; DT40 Tdp1-/- hTDP1 cells, no CPT, ATP luminescence, 48 h; hit rate 15% among 420,000; note: potency is the fitted concentration of half-maximal effect; nearly all actives have a fitted effect of over 55% in size
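Cells were dispensed at 400 per well, compounds added by pin tool, plates incubated ≥48 hr at 37 °C, then CellTiter-Glo added for 30 min at room temperature before luminescence reading. Line: DT40 Tdp1-/- complemented with hTDP1; camptothecin omitted.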
IL-1B inflam inh: inhibitors of inflammasome signaling (IL-1 beta secretion). THP-1 LPS/ATP IL-1B secretion, AlphaLISA, 16 h; stronger effect = lower value. activity change, % at 57.5 µM. hit rate 4.7% among 360,000. AID 743279; in the data active = activity change below about -50%; inconclusive = mostly about -30% to -49%
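THP-1 cells pretreated 1 hr with compounds (up to 57.5 uM final), then stimulated with LPS (250 ng/mL final) plus ATP (1.25 mM final); secreted IL-1B measured by AlphaLISA after 16 hr, decreased signal indicating inhibition.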
HT1080-NT tox: kills 2HG-producing HT-1080-NT fibrosarcoma cells | HT-1080-NT fibrosarcoma viability, CellTiter-Glo ATP luminescence, 48 h | Potency, µM (titrated, usually from 46.1 µM), for inactives: at the top dose activity, negative = less viability, hits mostly cytotoxic | hit rate 1.6% among 360,000 | AID 686970;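 note: NT is the 2HG producing partner of a matched IDH1 knockdown line; potency is the fitted concentration of half-maximal effect; 0% = DMSO-treated cells and -100% = media-only wells without cells; nearly all actives have a fitted effect of over 55% in size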
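Viability by CellTiter-Glo luminescence after 48 h compound exposure at 37C of HT-1080-NT cells (750/well, RPMI, 5% FBS). % activity scaled between DMSO wells and medium-only wells, then curve-fitted and categorized by curve class.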
ELG1 DNA repair: blocks ELG1-dependent DNA repair in HEK293T cells | HEK293T ELG1-luciferase reporter, luminescence, 16 h; DNA damage induced by 5-fluorouridine | Potency, µM (doses to about 46.1 µM), for the others: at the highest dose activity change, negative = inhibition, actives largely listed as inhibitors | hit rate 2.3% among 330,000 | AID 504467; note: potency is the fitted concentration of half-maximal effect; nearly all actives have a fitted effect of over 55% in size
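Overnight (16 hr) co-exposure of 2,000 cells/well to 5-fluorouridine and compound at 37 °C preceded detection. Luciferase was quantified via ONE-Glo luminescence; loss of signal denotes inhibition.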
HT1080 IDH1KD tx: HT-1080 IDH1 knockdown cell toxicity (counter line); HT-1080 IDH1 knockdown viability, ATP luminescence, 48 h; Potency, µM (titrated, usually from 46.1 µM), without a hit: at the highest dose activity, negative = toxicity, actives largely listed as cytotoxic; hit rate 2% among 360,000; AID 686971;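 note: potency is the fitted concentration of half-maximal effect; 0% = DMSO wells and -100% = cell-free medium wells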
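Cytotoxicity counter-line: IDH1KD HT-1080, 48 h, CellTiter-Glo. Curves classed by r2, magnitude and activity.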
Numbers without * were called inactive; ? = inconclusive; nt = no result given; ! = a repeat was not active; [ ] = dose if it differs, or a comment. Compounds with a hit are over-represented: about 19% of the library has one in this group of screens. Unless noted, calls come from the whole dose curve; as a rule, active = well fitted curve in the direction sought with a large enough effect; inconclusive = small, poorly fitted or top-dose-only effect, or another doubt; inactive = no such curve, though single readings can be large; an effect the other way counts as inactive or inconclusive. Unless noted, % is set by controls: 0 for no effect and ±100 for the full control effect.

SMILES	DT40 TDP1 CPT	DT40 TDP1 no CPT	IL-1B inflam inh	HT1080-NT tox	ELG1 DNA repair	HT1080 IDH1KD tx
CC1=C2[C@@H]3OC(=O)[C@H](C)C3CC[C@@]2(C)C=CC1=O (some centres undefined)	4%	-25%	-2	10%	0%	5%
CCOC(=O)CC(SP1(=S)OCC2(CC=CCC2)CO1)C(=O)OCC (centres undefined)	-1%	0%	8	0%	nt	-11%
Cc1ccc(Cl)cc1N1CCN(C(=O)C2CCN(Cc3nc(-c4ccc(Cl)cc4)oc3C)CC2)CC1	?	15µM*	nt	nt	nt	nt
O=C(Nc1ccc2nc(-c3cccs3)c(-c3cccs3)nc2c1)NC1CC1	?	18µM*	?	?	?	?
Cc1cc(OCC(=O)N2CCC(C(=O)NCC(C)C)CC2)c2c3c(c(=O)oc2c1)CCCC3	-19%	13µM*	46	13%	5%	15%
CC1=CC(=C2C(=O)NC(=S)NC2=O)C=C(C(F)(F)F)N1CCc1ccccc1	nt	nt	nt	nt	2%	nt
N#CC(C#N)=C(N)c1cccnc1	2%	-12%	9	29%	8%	19%
Cc1oc(-c2cccc(Cl)c2)nc1CN1CCC(C(=O)NC(C)c2ccccc2)CC1 (centres undefined)	4.1µM*	4.6µM*	nt	nt	nt	nt
COc1cc(C(=O)Nc2ccc(Br)cc2C(=O)c2ccccc2)cc(OC)c1OC	-18%	-26%	-2	-1%	-16%	-3%
COC(=O)C1=C(c2ccc(-c3ccccc3)c(F)c2)C[C@@H]2CC[C@H]1N2C(=O)NCCOc1ccccc1Cl	?	?	?	-25%	?	-17%
CCCC1=Nc2cc(C(=O)NCCc3ccc(OC)cc3OC)ccc2Sc2ccccc21	18µM*	?	nt	nt	nt	nt
O=c1ccc2cc(O[C@H]3OC(CO)C(O)C(O)C3O)c(O)cc2o1 (some centres undefined)	-10%	4%	nt	nt	nt	nt
O=c1oc2ccccc2cc1-c1cn2cc(Cc3ccc(F)cc3)sc2n1	5.2µM*	2.1µM*	nt	nt	nt	nt
COC(=O)C1=C(c2cc3ccccc3o2)C[C@@H]2CC[C@H]1N2C(=O)NCc1ccco1	16µM*	nt	-12	5%	nt	-10%
CC1=CC(=O)C2=C(C)C[C@H](O)[C@@H]3[C@H](OC(=O)[C@H]3C)[C@@H]12	6%	16%	-79*	16%	10%	1%
O=C1NCN(c2ccccc2)C12CCN(C[C@H]1COc3ccccc3O1)CC2	9%	-25%	nt	nt	nt	nt
C=CC(=O)NCNC(=O)C=C	-3%	-1%	-10	-9%	?	14%
NC(=O)c1sc2nc3c(c(-c4cccs4)c2c1N)CCCC3	nt	nt	nt	nt	2.3µM*	nt
CCOc1ccc(NC(=O)c2cc3c(C)nn(-c4ccccc4)c3s2)cc1	21µM*	10µM*	nt	nt	nt	nt
N#CC1(N2CCCCC2)CCCCC1	-4%	0%	nt	nt	nt	nt
COC(=O)C1=C(c2ccc(-c3ccccc3)c(F)c2)C[C@@H]2CC[C@H]1N2C(=O)NCc1cc(C)oc1C(F)(F)F	?	15µM*	-3	-9%	-17%	-16%
CCCCn1c(C)c(C(=O)OCC)c2c(CN3CCOCC3)c(O)ccc21	-21%	-17%	-60*	-11%	?	-26%
CN1C2CC(OC(=O)C(CO)c3ccccc3)CC1C(O)C2 (centres undefined)	9%	-7%	nt	nt	nt	nt
CN1CCc2cc3c(c4c2C1Cc1ccccc1-4)OCO3 (centres undefined)	-4%	-27%	-54*	-1%	?	-11%
O=C1CN(O)C(c2ccccc2)=c2cc(Br)ccc2=N1	0%	-30%	8	14%	-1%	5%
SMILES	DT40 TDP1 CPT	DT40 TDP1 no CPT	IL-1B inflam inh	HT1080-NT tox	ELG1 DNA repair	HT1080 IDH1KD tx
CCOC(=O)c1c(C)n(COCCO)c2ccc(O)cc12	5%	-10%	7	4%	-9%	12%
Cc1ccc(C)c(N2CCN(C(=O)C3CCN(Cc4nc(-c5cccc(Cl)c5)oc4C)CC3)CC2)c1	9.2µM*	6.5µM*	nt	nt	nt	nt
O=C1CN=C(c2ccccc2)c2cc(Br)ccc2N1Cc1cc(=O)n2ccccc2n1	?	?	-15	8%	1%	10%
Oc1cccc2nc3ccccc3nc12	?	?	-20	-9%	-11%	-10%
CCCNC(=O)N1[C@H]2CC[C@@H]1C(C(=O)OC)=C(c1ccc(Cl)c(C(F)(F)F)c1)C2	16µM*	15µM*	-11	-2%	-10%	-1%
C[C@H]1[C@H](OC(=O)CCC(=O)NCc2ccc(C(=O)O)cc2)O[C@@H]2O[C@@]3(C)CC[C@H]4[C@H](C)CC[C@@H]1C24OO3	0.26µM*	0.026µM*	-8	?	?	8.2µM*
CN(C[C@H](Cc1ccccc1)N(C[C@H](Cc1ccccc1)N(CCC(C)(C)C)N=O)N=O)N=O	18µM*	?	-1	-3%	3%	-3%
CCC(=O)Nc1ccccc1-c1nc2ccccc2n(C(CC)C(=O)Nc2cccc(Cl)c2)c1=O (centres undefined)	26µM*	21µM*	nt	nt	nt	nt
C[C@H]1C=CC(=O)O[C@H]1c1ccccc1	?	?	-105*	-25%	nt	-20%
CC1(C)CC[C@]2(C)CC[C@]3(C)C4C[C@@H]5OO[C@@]6(O5)C(CCCC6(C)C)[C@]4(C)CC[C@@]3(C)C2C1 (some centres undefined)	8.2µM*	5.2µM*	5	5%	nt	-8%
